Bioassay records as filed in PubChem BioAssay.
ALDH1A1 inh: blocks purified human ALDH1A1 activity; AID 1030; Purified ALDH1A1, NADH fluorescence, propionaldehyde substrate; Potency, µM (series often up to 75.3 µM), most hits filed as inhibitors; 7.3% of 220,000 active; P00352
Target sequence (P00352 whole entry, looked up): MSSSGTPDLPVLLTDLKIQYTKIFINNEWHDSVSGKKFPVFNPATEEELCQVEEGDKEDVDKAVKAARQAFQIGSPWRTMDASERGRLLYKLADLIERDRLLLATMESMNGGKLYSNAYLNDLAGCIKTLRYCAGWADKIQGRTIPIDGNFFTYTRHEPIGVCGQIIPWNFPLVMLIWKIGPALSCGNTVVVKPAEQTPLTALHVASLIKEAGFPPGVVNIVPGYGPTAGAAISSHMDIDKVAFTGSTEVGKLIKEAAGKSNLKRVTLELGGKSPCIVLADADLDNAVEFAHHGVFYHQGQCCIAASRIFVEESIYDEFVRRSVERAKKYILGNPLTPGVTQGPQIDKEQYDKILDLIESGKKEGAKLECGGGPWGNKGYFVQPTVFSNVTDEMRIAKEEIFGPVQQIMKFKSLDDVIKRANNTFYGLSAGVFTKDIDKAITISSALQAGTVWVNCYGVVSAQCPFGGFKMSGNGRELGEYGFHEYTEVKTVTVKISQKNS
HPGD inh: HPGD (human) dehydrogenase inhibition; P15428; purified HPGD, NADH fluorescence kinetic, PGE2 substrate; Potency, µM, actives largely listed as inhibitors; 4.3% of 150,000 active
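NADH formation kinetics: reaction with 30 uM PGE2 and 1 mM NAD+ (final), 20 nM enzyme, Tris-HCl pH 8 with Tween 20, after 15 min compound preincubation at room temperature. Fluorescence change, last versus first of five reads.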
ALOX12 inhib: inhibitors of human 12-lipoxygenase (ALOX12); Potency, µM (top dose mostly 57.1 µM), actives largely listed as inhibitors; purified 12-hLO, xylenol orange hydroperoxide absorbance; 0.12% of 150,000 active; active means well fitted inhibition curve with a large enough effect; inconclusive means small, poorly fitted or top-dose-only effect; further: nearly all actives have a fitted effect of over 55% in size
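Lipoxygenase turnover measured by absorbance at 573 and 405 nm after Fe-XO development. Human 12hLO 150 nM, arachidonate 40 uM, pH 7.0 Hepes buffer with detergent; 15 min compound preincubation, 30 min reaction.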
PNC assembly inh: inhibitors of perinucleolar compartment assembly; 3.1% of 140,000 active; AID 2417; activity change (PNC), negative = inhibition, % at 10 µM; PC3M PTB-GFP, PNC prevalence imaging, 16 h; active compounds read low;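 active means readout at or below -70, meaning at least 70% loss of cells showing the perinucleolar compartment, a nuclear body marking cancer cells; inconclusive means readout between -30 and a set limit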
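PC3M cells stably expressing PTB-GFP, 750–1000 cells/well, treated 16 h at 37 °C with compound (23 nl of library stock), in duplicate. After paraformaldehyde fixation and Hoechst stain, imaged at 20x; PNC prevalence scored by image analysis.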
LMNA splice mod: changes lamin A minigene splicing in HeLa cells; HeLa LMNA splicing GFP/RFP minigene ratio, 48 h; Potency, µM (highest dose often 46.1 µM), actives largely listed as inhibitors; 0.01% of 200,000 active; AID 1487; active means well fitted inhibition curve with a large enough effect in the signal ratio, with a control signal flat, not every such curve was filed as active; inconclusive means small, poorly fitted or top-dose-only effect, or effect the other way, or a change in a side signal; the % refers to the signal ratio
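S3 HeLa stable clones carrying a lamin A-EGFP splicing minigene plus DsRed2 were seeded at 600 cells/well in Opti-MEM with 2% FBS, pin-dosed and incubated 48 h at 37°C. Acumen cytometry (488 nm) gave the GFP/RFP total-intensity ratio.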
Of the large screens only hits and unclear results are named; the others gave an inactive call. Most compounds without a hit are left out; they make up all but 10% or so of the library. Unless noted, the call rests on the fitted dose curve; in most records, active means well fitted inhibition curve with a large enough effect (not every such curve was filed as active); inconclusive means small, poorly fitted or top-dose-only effect, or another doubt; inactive means no such curve, though single readings can be large or run the other way.

CC(=O)Nc1ccc(C(=O)N/N=C(\C)CC(=O)Nc2ccc(OCc3ccccc3)cc2)cc1	none
CCOC(=O)C1CCCCN1Cc1cc(OC)ccc1OC (configuration not stated)	ALDH1A1 inh 16µM
CCCCC(=O)NNC(=S)NC(=O)c1cccc([N+](=O)[O-])c1	ALDH1A1 inh 1.8µM, HPGD inh 8.9µM, ALOX12 inhib inconclusive, LMNA splice mod inconclusive
COc1ccc(C)cc1NC(=O)C(OC(=O)c1ccc([N+](=O)[O-])o1)c1ccccc1 (configuration not stated)	ALDH1A1 inh 17.8µM
Nc1n[nH]c(=S)n1/N=C1/C(=O)Nc2ccccc21	ALDH1A1 inh 7.94µM (no result: HPGD inh, ALOX12 inhib, PNC assembly inh, LMNA splice mod)
Cc1ccccc1NCc1ccc(O)c2ncccc12	ALDH1A1 inh 4µM, ALOX12 inhib inconclusive, LMNA splice mod inconclusive
NC(=O)c1c(NC(=O)CN2CCOCC2)sc2c1CCC2	ALDH1A1 inh inconclusive, LMNA splice mod inconclusive
COc1cccc(NC(=O)N2CCC(n3nnc4ccccc43)CC2)c1	none (no result: HPGD inh, ALOX12 inhib, PNC assembly inh)
CCn1nc(C)c(CNC(=O)CCc2nnc(Cc3c[nH]c4ccccc34)o2)c1C	none (no result: HPGD inh, ALOX12 inhib, PNC assembly inh, LMNA splice mod)
CC1CCC2(CC1)NC(=O)N(CC(=O)Nc1ccccc1-c1ccccc1)C2=O (configuration not stated)	none (no result: HPGD inh, ALOX12 inhib, PNC assembly inh)
C=CCN1C(=O)C(Cc2ccc(SC(F)F)cc2)SC1=Nc1ccc(C(=O)O)cc1 (configuration not stated)	ALDH1A1 inh 10µM, LMNA splice mod inconclusive (no result: HPGD inh, ALOX12 inhib, PNC assembly inh)
O=C(NCc1ccccn1)c1ccc(Cn2cc(Br)cn2)o1	none
COCCn1c(C23CC4CC(CC(C4)C2)C3)n[nH]c1=S	HPGD inh 25.1µM
C/C(=N\NC(=O)c1ccc(Cl)c(S(=O)(=O)Nc2ccccc2Cl)c1)c1ccncc1	ALDH1A1 inh inconclusive, PNC assembly inh -83.3
CN=c1nc(-c2ccccc2)n(-c2ccccc2)s1	ALDH1A1 inh 1.4µM, ALOX12 inhib inconclusive, LMNA splice mod inconclusive (no result: PNC assembly inh)
Cc1ccccc1CN1C(=O)c2ccccc2S(=O)c2ccc(C(=O)NCc3ccccc3)cc21 (configuration not stated)	none (no result: ALDH1A1 inh, HPGD inh, ALOX12 inhib, PNC assembly inh)
Cc1cc(C)cc(NC(=O)C2CCCN(c3nc(C)cc(C)n3)C2)c1 (configuration not stated)	none
Cc1ccc(S(=O)(=O)N2CCOCC2)cc1C(=O)Nc1c(C)n(C)n(-c2ccccc2)c1=O	PNC assembly inh -100
COc1ccc(N2C(=O)CCC(C(=O)N3CCCCCC3)C2c2ccc(OC)c(OC)c2)cc1 (configuration not stated)	none
O=c1/c(=C\c2cc([N+](=O)[O-])cc([N+](=O)[O-])c2O)sc2nc3ccccc3n12	ALDH1A1 inh 7.9µM (no result: HPGD inh, ALOX12 inhib, PNC assembly inh, LMNA splice mod)
O=C1/C(=C/c2ccc([N+](=O)[O-])cc2)C=C(c2ccccc2)N1c1ccccc1	none (no result: HPGD inh)
CC(NC(=O)COC(=O)c1ccc([N+](=O)[O-])s1)c1ccccc1 (configuration not stated)	ALDH1A1 inh inconclusive, PNC assembly inh inconclusive
CC(=O)/C(C#N)=C1\NC(=O)C(Cc2ccccc2Cl)S1 (configuration not stated)	HPGD inh inconclusive
CC(=O)Nc1cccc(NC(C)=O)n1	PNC assembly inh -118.9
C/C(=N\NC(=O)c1cccc(S(=O)(=O)Nc2ccccc2Cl)c1)c1ccco1	ALDH1A1 inh inconclusive, HPGD inh inconclusive
CCOC1=C/C(=C/c2c(N)n3nc(-c4ccccc4)sc3nc2=O)C=CC1=O	ALDH1A1 inh inconclusive (no result: HPGD inh, ALOX12 inhib, PNC assembly inh)
COc1ccc(Cl)cc1C(=O)NCC(c1ccc(N(C)C)cc1)N1CCCC1 (configuration not stated)	none (no result: ALDH1A1 inh, HPGD inh, ALOX12 inhib, PNC assembly inh)
CCn1c(CNc2ccc(C)cc2C)nnc1SCC(=O)N1CCCc2ccccc21	ALDH1A1 inh 7.08µM
Cc1cc2cc(CN(CCCO)S(=O)(=O)c3cccc4nsnc34)c(=O)[nH]c2cc1C	none
COc1cc(CNn2c(C)n[nH]c2=S)cc(Cl)c1OCc1ccc(F)cc1	HPGD inh 12.6µM, ALOX12 inhib inconclusive, LMNA splice mod inconclusive
O=C(CCC1N=C2c3ccccc3N=C(SCc3ccccc3F)N2C1=O)NCc1ccccc1 (configuration not stated)	none (no result: ALDH1A1 inh, HPGD inh, ALOX12 inhib, PNC assembly inh)
c1ccc(Cn2nc(-c3ccccc3)nc2-c2ccccc2)cc1	ALDH1A1 inh inconclusive, LMNA splice mod inconclusive
O=C(CSc1nc2[nH]ncc2c(=O)[nH]1)c1ccc(Cl)cc1	ALDH1A1 inh 2.5µM (no result: HPGD inh, ALOX12 inhib, PNC assembly inh, LMNA splice mod)
Cc1ccc(-n2cc(C(=O)OCc3ccc(Cl)cc3)c3ccccc3c2=O)cc1	none (no result: ALDH1A1 inh, HPGD inh, ALOX12 inhib, PNC assembly inh)
CCN(CC)c1c([N+](=O)[O-])c(=O)sc2ccccc12	HPGD inh inconclusive
